Experimental data taken from PubChem BioAssay (EPA / NIEHS).
Records with an inconclusive call do not appear. Activity calls are given as the source filed them. Rule for the calls: active = hit-call score of the fitted dose curve at least 0.9, where 1 is the maximum; inconclusive = response in the unintended direction; inactive = score below 0.9.

These molecules were tested against human Retinoid X Receptor beta (RXRb), RXRB (gene 6257) (UniProt P28702) (assay: ATG_RXRb_TRANS: Attagene TRANS-FACTORIAL HepG2 Assay for human Retinoid X Receptor beta (RXRb) (AID 2283013)).
Method: ATG_TRANS is a cell-based, multiplexed-readout assay that uses HepG2, a human liver cell line, with measurements taken at 24 hours after chemical dosing in a 24-well plate.ATG_RXRb_TRANS is one of 30 assay component(s) measured or calculated from the ATG_TRANS assay. It is designed to make measurements of mRNA induction, a form of inducible reporter, as detected with fluorescence intensity signals by Reverse transcription polymerase chain reaction (RT-PCR) and Capillary electrophoresis technology.Data from the assay component ATG_RXRb_TRANS was analyzed into 1 assay endpoint. This assay endpoint, ATG_RXRb_TRANS, was analyzed in the positive analysis fitting direction relative to DMSO as the negative control and baseline of activity. Using a type of inducible reporter, measures of mRNA for gain-of-signal activity can be used to understand the reporter gene at the transcription factor-level as they relate to the gene RXRB. Furthermore, this assay endpoint can be referred to as a primary readout, because this assay has produced multiple assay endpoints where this one serves a reporter gene function. To generalize the intended target to other relatable targets, this assay endpoint is annotated to the nuclear receptor intended target family, where the subfamily is non-steroidal.
Human liver HepG2 cells are transiently transfected with multiple reporter transcription units (MRTUs) in 6-well plates using FuGene 6 reagent (Roche; 3 ml FuGene/1 mg DNA). The MRTU constructs are regulated by a cis-regulating element (promoter). […] A major difference between the CIS and TRANS system is that in CIS activities of endogenous TFs are measured, whereas the TRANS assay evaluates changes in activities of exogenous, chimeric NR-Gal4 proteins. […] At the end of 24 hour incubation, total RNA was isolated using TriZol reagent (Invitrogen). The isolated RNA is then reverse-transcribed using oligo(dT) primer and Mo-MLV reverse transcriptase (Invitrogen) with DNAse I (Ambion) treatment for 30 min. The one-tenth of the produced cDNA was amplified by PCR using Taq DNA polymerase (Invitrogen) and two reporter sequence-specific primers. The PCR products were fluorescently labeled by primer extension with 6-arboxyfluorescein (6-FAM) 5'-labeled reporter sequence-specific primer (2 min at 95 C, 20 s at 68 C and 10 min at 72 C) and these products were digested with 5U of HpaI (New England Biolabs) for 2h at 37 C. The fragments were purified using Qiaquick PCR columns (Qiagen), analyzed on an ABI 3130xL genetic analyzer (Applied Biosystems) with peak positions identified by using a set of X-rhodamine (ROX)-labeled MapMarker1000 molecular weight standards (BioVentures). The raw capillary electrophoresis data was processed using Attagraph software (Attagene).

human Retinoid X Receptor beta (RXRb), RXRB (gene 6257), sequence (P28702 whole entry, looked up): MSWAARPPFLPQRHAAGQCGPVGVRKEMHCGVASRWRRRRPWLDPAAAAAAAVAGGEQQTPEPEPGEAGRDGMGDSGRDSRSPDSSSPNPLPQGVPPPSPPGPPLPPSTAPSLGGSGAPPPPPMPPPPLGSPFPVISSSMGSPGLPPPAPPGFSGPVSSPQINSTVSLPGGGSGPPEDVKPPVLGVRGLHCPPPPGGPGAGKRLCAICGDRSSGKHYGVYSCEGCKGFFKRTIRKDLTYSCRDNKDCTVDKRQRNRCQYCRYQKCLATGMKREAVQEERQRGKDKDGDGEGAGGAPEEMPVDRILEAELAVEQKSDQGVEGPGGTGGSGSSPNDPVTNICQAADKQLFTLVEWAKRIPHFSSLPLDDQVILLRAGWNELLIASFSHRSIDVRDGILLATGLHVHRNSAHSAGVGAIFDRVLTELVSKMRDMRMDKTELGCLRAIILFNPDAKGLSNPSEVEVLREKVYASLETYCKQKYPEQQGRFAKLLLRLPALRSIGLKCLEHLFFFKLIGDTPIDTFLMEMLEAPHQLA

**Q.** Which outcome does the source give for COP(=O)(OC)C(O)C(Cl)(Cl)Cl (stereo not given) here?
**A.** inactive

**Q.** With COP(=O)(OC)SCn1c(=O)oc2cc(Cl)cnc21 as the molecule, how does the outcome read?
**A.** inactive

**Q.** How did the outcome turn out when CCOC(=O)COc1cc(-c2nn(C)c(OC(F)F)c2Cl)c(F)cc1Cl was run?
**A.** inactive

**Q.** With CCOP(=S)(OCC)Oc1ccc([N+](=O)[O-])cc1 as the molecule, how does the outcome read?
**A.** inactive

**Q.** With CC(C)=CC1C(C(=O)OCN2C(=O)C3=C(CCCC3)C2=O)C1(C)C (stereo not given) as the molecule, how does the outcome read?
**A.** inactive

**Q.** With CSc1nc(NC(C)C)nc(NC(C)C)n1 as the molecule, how does the outcome read?
**A.** inactive

**Q.** C[N+]1(C)CCCCC1 was tested. Which outcome did it give?
**A.** inactive

**Q.** Which outcome does the source give for Nc1c(Cl)cc([N+](=O)[O-])cc1Cl here?
**A.** inactive

**Q.** For COP(=O)(NC(C)=O)SC (stereo not given), which outcome is on record?
**A.** inactive

**Q.** Which outcome does the source give for CCOP(=S)(Oc1cnc(C(C)(C)C)nc1)OC(C)C (stereo not given) here?
**A.** inactive

**Q.** For S=C1NCCN1, which outcome is on record?
**A.** inactive

**Q.** How did the AC50 turn out when Cc1cc(C2CC2)nc(Nc2ccccc2)n1 was run?
**A.** 75.3 µM (active)

**Q.** Cc1ccn2nc(S(=O)(=O)Nc3c(F)cccc3F)nc2n1 was tested. Which outcome did it give?
**A.** inactive

**Q.** With COc1ccc(C(=CC(=O)N2CCOCC2)c2ccc(Cl)cc2)cc1OC as the molecule, how does the outcome read?
**A.** inactive

**Q.** CCCOCC(=Nc1ccc(Cl)cc1C(F)(F)F)n1ccnc1 was tested. Which outcome did it give?
**A.** inactive

**Q.** For CON=C(C(=O)OC)c1ccccc1CON=C(C)c1cccc(C(F)(F)F)c1, which outcome is on record?
**A.** inactive

**Q.** How did the outcome turn out when CC(=NC#N)N(C)Cc1ccc(Cl)nc1 was run?
**A.** inactive

**Q.** Which outcome does the source give for CCOP(=S)(OCC)SCCSCC here?
**A.** inactive

**Q.** For CCC(CC)Nc1c([N+](=O)[O-])cc(C)c(C)c1[N+](=O)[O-], which outcome is on record?
**A.** inactive

**Q.** COc1cc(OC)nc(Sc2cccc(Cl)c2C(=O)O)n1 was tested. Which outcome did it give?
**A.** inactive

**Q.** CCOC(=O)CC(SP(=O)(OC)OC)C(=O)OCC (stereo not given) was tested. Which outcome did it give?
**A.** inactive

**Q.** With CNC(=O)Oc1cccc2c1OC(C)(C)O2 as the molecule, how does the outcome read?
**A.** inactive

**Q.** How did the outcome turn out when CN(C)NC(=O)CCC(=O)O was run?
**A.** inactive

**Q.** Which outcome does the source give for CCCSP(=O)(OCC)SCCC here?
**A.** inactive

**Q.** For O=c1ccc(=O)[nH][nH]1, which outcome is on record?
**A.** inactive

**Q.** For CCOP(=S)(OCC)OC(Cl)C(Cl)(Cl)Cl (stereo not given), which outcome is on record?
**A.** inactive

**Q.** How did the outcome turn out when CNC(=O)ON=C(C)SC was run?
**A.** inactive

**Q.** How did the outcome turn out when Nc1nc(N)nc(NC2CC2)n1 was run?
**A.** inactive

**Q.** Which outcome does the source give for CC1=NNC(=O)N(/N=C/c2cccnc2)C1 here?
**A.** inactive

**Q.** Which outcome does the source give for CCNc1nc(Cl)nc(NC(C)(C)C#N)n1 here?
**A.** inactive

**Q.** How did the outcome turn out when C=C(C)[C@H]1Cc2c(ccc3c2O[C@@H]2COc4cc(OC)c(OC)cc4[C@@H]2C3=O)O1 was run?
**A.** inactive

**Q.** With CN1COCN(Cc2cnc(Cl)s2)C1=N[N+](=O)[O-] as the molecule, how does the outcome read?
**A.** inactive

**Q.** How did the outcome turn out when CC(C)[C@H](C(=O)O[C@H](C#N)c1cccc(Oc2ccccc2)c1)c1ccc(Cl)cc1 was run?
**A.** inactive

**Q.** With CSC1=N[C@@](C)(c2ccccc2)C(=O)N1Nc1ccccc1 as the molecule, how does the outcome read?
**A.** inactive

**Q.** With CCCCSP(=O)(SCCCC)SCCCC as the molecule, how does the outcome read?
**A.** inactive

**Q.** With C#CC(C)(C)NC(=O)c1cc(Cl)cc(Cl)c1 as the molecule, how does the outcome read?
**A.** inactive

**Q.** How did the outcome turn out when CCOP(=S)(OCC)Oc1cc(C)nc(C(C)C)n1 was run?
**A.** inactive

**Q.** With CCC(=O)Nc1ccc(Cl)c(Cl)c1 as the molecule, how does the outcome read?
**A.** inactive

**Q.** How did the outcome turn out when CNc1cnn(-c2cccc(C(F)(F)F)c2)c(=O)c1Cl was run?
**A.** inactive

**Q.** Which outcome does the source give for CCC(=NOC/C=C/Cl)C1=C(O)CC(C2CCOCC2)CC1=O (stereo not given) here?
**A.** inactive
